Experimental data from PubChem BioAssay (NCI).
The panel holds about 83,000 compounds, 20% with a hit somewhere; the sample as a whole holds those more often.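 Method: cells in 96-well plates; compound added at one concentration; 48 h incubation; percent growth measured; values under 10 scored active.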 Activity calls are given as the source filed them.

How the values were obtained:
Experiment in all cases: NCI-60 one-dose screen, 48 h (100 = growth as untreated, 0 = no growth, -100 = all killed)
Conditions in all cases: 10 µM unless noted
SK-MEL-2 melanoma = system: SK-MEL-2 melanoma
EKVX NSCLC = system: EKVX NSCLC
SN12C renal = system: SN12C renal
UO-31 renal = system: UO-31 renal
TK-10 renal = system: TK-10 renal
ACHN renal = system: ACHN renal
CAKI-1 renal = system: CAKI-1 renal
A498 renal = system: A498 renal
CCRF-CEM leukemia = system: CCRF-CEM leukemia
MOLT-4 leukemia = system: MOLT-4 leukemia
RPMI-8226 leukemia = system: RPMI-8226 leukemia
OVCAR-8 ovarian = system: OVCAR-8 ovarian
OVCAR-5 ovarian = system: OVCAR-5 ovarian
OVCAR-4 ovarian = system: OVCAR-4 ovarian
SK-OV-3 ovarian = system: SK-OV-3 ovarian
IGROV1 ovarian = system: IGROV1 ovarian
OVCAR-3 ovarian = system: OVCAR-3 ovarian
HS 578T breast = system: HS 578T breast
NCI/ADR-RES ovarian = system: NCI/ADR-RES ovarian
SR leukemia = system: SR leukemia

Measured: growth

CSc1nc(NCCO)c(C#N)c(-c2cccc(N)c2)n1
inactive: SK-MEL-2 melanoma 108% | EKVX NSCLC 81.4% | SN12C renal 94.7% | UO-31 renal 74.6% | TK-10 renal 145% | ACHN renal 92.3% | CAKI-1 renal 80.3% | A498 renal 83.7% | CCRF-CEM leukemia 94.9% | MOLT-4 leukemia 95.6% | RPMI-8226 leukemia 99.7% | OVCAR-8 ovarian 98.8% | OVCAR-5 ovarian 96.2% | OVCAR-4 ovarian 96.4% | SK-OV-3 ovarian 93% | IGROV1 ovarian 92% | OVCAR-3 ovarian 113% | HS 578T breast 96.5% | NCI/ADR-RES ovarian 99.8%

CN(C)C(=O)c1cc2cnc(Nc3ccc(-c4csc5c(=O)cc(N6CCNCC6)oc45)cc3)nc2n1C1CCCC1
inactive: SK-MEL-2 melanoma 33.6% | EKVX NSCLC 40.2% | SN12C renal 24.2% | TK-10 renal 26.6% | ACHN renal 16% | CAKI-1 renal 43.2% | OVCAR-8 ovarian 20.7% | OVCAR-5 ovarian 22.9% | OVCAR-4 ovarian 29.7% | SK-OV-3 ovarian 32.2% | IGROV1 ovarian 15.6% | OVCAR-3 ovarian 20.6% | HS 578T breast 11.4% | NCI/ADR-RES ovarian 77.5%
active: UO-31 renal -10% | A498 renal -7.2% | CCRF-CEM leukemia 1.39% | MOLT-4 leukemia 4.52% | RPMI-8226 leukemia -22.9%

COc1ccc2[nH]c(=O)c(/C=C/C(=O)c3ccc(Nc4nccc(-c5ccc6ccccc6c5)n4)cc3)cc2c1
inactive: SK-MEL-2 melanoma 102% | EKVX NSCLC 107% | SN12C renal 94.5% | UO-31 renal 93.2% | TK-10 renal 103% | ACHN renal 103% | CAKI-1 renal 98% | A498 renal 89.7% | CCRF-CEM leukemia 86.4% | MOLT-4 leukemia 101% | RPMI-8226 leukemia 105% | OVCAR-8 ovarian 100% | OVCAR-5 ovarian 104% | OVCAR-4 ovarian 131% | SK-OV-3 ovarian 105% | IGROV1 ovarian 98.9% | OVCAR-3 ovarian 105% | HS 578T breast 98.8% | NCI/ADR-RES ovarian 99.2%

COCCOc1ccc(-c2nc3ccc(-c4nc5ccc(N6CCN(C)CC6)cc5[nH]4)cc3[nH]2)cc1
inactive: EKVX NSCLC 67.9% | SN12C renal 18.8% | UO-31 renal 79.2% | TK-10 renal 66.4% | ACHN renal 80.8% | CAKI-1 renal 68.6% | RPMI-8226 leukemia 28.4% | OVCAR-5 ovarian 45.3% | OVCAR-4 ovarian 14.1% | IGROV1 ovarian 28.3% | NCI/ADR-RES ovarian 100%
active: SK-MEL-2 melanoma -76.2% | A498 renal -37.8% | CCRF-CEM leukemia -2.49% | MOLT-4 leukemia 0.928% | OVCAR-8 ovarian -39% | SK-OV-3 ovarian 7.92% | OVCAR-3 ovarian 2.47% | HS 578T breast -3.7%

Cc1nc2nc(N)nc(N)c2nc1C
inactive: SK-MEL-2 melanoma 86.5% | EKVX NSCLC 97.9% | SN12C renal 93.1% | UO-31 renal 78.6% | TK-10 renal 95.4% | ACHN renal 96.3% | CAKI-1 renal 92.3% | A498 renal 100% | CCRF-CEM leukemia 98.5% | MOLT-4 leukemia 118% | RPMI-8226 leukemia 100% | OVCAR-8 ovarian 96.2% | OVCAR-5 ovarian 93.6% | OVCAR-4 ovarian 96.4% | SK-OV-3 ovarian 103% | IGROV1 ovarian 108% | OVCAR-3 ovarian 98% | HS 578T breast 99.6% | NCI/ADR-RES ovarian 102%

CS(=O)(=O)c1c(Nc2ccccc2)n[nH]c1N
inactive: SK-MEL-2 melanoma 113% | EKVX NSCLC 116% | SN12C renal 95% | UO-31 renal 96.4% | TK-10 renal 90.2% | ACHN renal 102% | CAKI-1 renal 105% | A498 renal 115% | CCRF-CEM leukemia 91.1% | MOLT-4 leukemia 98.6% | RPMI-8226 leukemia 97.8% | OVCAR-8 ovarian 105% | OVCAR-5 ovarian 102% | OVCAR-4 ovarian 117% | SK-OV-3 ovarian 103% | IGROV1 ovarian 112% | OVCAR-3 ovarian 121% | HS 578T breast 118% | NCI/ADR-RES ovarian 104%

C=C(CN1CCN(c2cccc(C(F)(F)F)n2)CC1)c1ccc(C(=O)Nc2ccccc2N)cc1
active: SK-MEL-2 melanoma -9.9% | CCRF-CEM leukemia -32.1% | MOLT-4 leukemia -14.5% | SR leukemia -20.9% | RPMI-8226 leukemia 4.35% | OVCAR-3 ovarian -38.2% | NCI/ADR-RES ovarian 1.99%
inactive: EKVX NSCLC 47.2% | SN12C renal 15.5% | UO-31 renal 12% | TK-10 renal 41.6% | ACHN renal 34% | CAKI-1 renal 14.3% | A498 renal 35.6% | OVCAR-8 ovarian 18.8% | OVCAR-5 ovarian 34.8% | OVCAR-4 ovarian 32.9% | SK-OV-3 ovarian 21.2%

Oc1cccc(Nc2nccc(-c3ccc4ccccc4c3)n2)c1
inactive: SK-MEL-2 melanoma 14.5% | EKVX NSCLC 50.5% | SN12C renal 33.8% | UO-31 renal 34% | TK-10 renal 62% | ACHN renal 37.6% | CAKI-1 renal 24% | A498 renal 71.2% | MOLT-4 leukemia 23.5% | OVCAR-8 ovarian 29.4% | OVCAR-5 ovarian 58.4% | OVCAR-4 ovarian 86.5% | SK-OV-3 ovarian 27.2% | IGROV1 ovarian 41.7% | OVCAR-3 ovarian 14.7% | HS 578T breast 13% | NCI/ADR-RES ovarian 19.9%
active: CCRF-CEM leukemia 6.6% | RPMI-8226 leukemia 9.15%

CN(C)CCOc1ccc(-c2nc3ccc(-c4nc5ccc(N6CCN(C)CC6)cc5[nH]4)cc3[nH]2)cc1
inactive: SK-MEL-2 melanoma 25.7% | EKVX NSCLC 83.6% | SN12C renal 63.5% | UO-31 renal 103% | TK-10 renal 90.7% | ACHN renal 111% | CAKI-1 renal 89.6% | A498 renal 35.3% | CCRF-CEM leukemia 85.4% | MOLT-4 leukemia 92% | RPMI-8226 leukemia 35.5% | OVCAR-8 ovarian 63.6% | OVCAR-5 ovarian 83% | OVCAR-4 ovarian 68% | SK-OV-3 ovarian 69.5% | IGROV1 ovarian 90% | OVCAR-3 ovarian 94.9% | HS 578T breast 76.4% | NCI/ADR-RES ovarian 108%

CCN(CC)CCCCNc1ccc(NCCCCN(CC)CC)c2c1C(=O)c1ccccc1C2=O
inactive: SK-MEL-2 melanoma 105% | EKVX NSCLC 100% | SN12C renal 84.1% | UO-31 renal 62.3% | TK-10 renal 57.8% | ACHN renal 88.4% | CAKI-1 renal 81.5% | A498 renal 110% | CCRF-CEM leukemia 78.6% | MOLT-4 leukemia 62.9% | RPMI-8226 leukemia 47.8% | OVCAR-8 ovarian 72.9% | OVCAR-5 ovarian 114% | OVCAR-4 ovarian 84.1% | SK-OV-3 ovarian 122% | IGROV1 ovarian 71.8% | OVCAR-3 ovarian 91.5% | HS 578T breast 101% | NCI/ADR-RES ovarian 83.4%

CCOC(=O)C12CCCC1=CC(=O)CC2 (stereo not drawn)
inactive: SK-MEL-2 melanoma 89.9% | EKVX NSCLC 111% | SN12C renal 110% | UO-31 renal 85.3% | TK-10 renal 128% | ACHN renal 106% | CAKI-1 renal 103% | A498 renal 110% | CCRF-CEM leukemia 95.7% | MOLT-4 leukemia 94.6% | RPMI-8226 leukemia 98.5% | OVCAR-8 ovarian 96.5% | OVCAR-5 ovarian 96.3% | OVCAR-4 ovarian 112% | SK-OV-3 ovarian 102% | IGROV1 ovarian 103% | OVCAR-3 ovarian 116% | HS 578T breast 98.2% | NCI/ADR-RES ovarian 104%

CCCCCCCCSC1=CC(=O)C(OC)=C(OC)C1=O
active: UO-31 renal -92.7% | TK-10 renal -99.3% | ACHN renal -77.8% | CAKI-1 renal -45.6% | CCRF-CEM leukemia -15.8% | MOLT-4 leukemia -5.17% | RPMI-8226 leukemia -24.5% | OVCAR-8 ovarian -9.18% | OVCAR-3 ovarian -40.8% | NCI/ADR-RES ovarian -27.1%
inactive: SK-MEL-2 melanoma 26.3% | EKVX NSCLC 43.8% | SN12C renal 10.7% | A498 renal 65.5% | OVCAR-5 ovarian 28% | OVCAR-4 ovarian 21.5% | SK-OV-3 ovarian 86.4% | IGROV1 ovarian 43.2% | HS 578T breast 63%

O=C(CO[N+](=O)[O-])Nc1ccc(C(=O)/C=C/c2ccc3c(c2)OCO3)cc1
inactive: SK-MEL-2 melanoma 119% | EKVX NSCLC 99.7% | SN12C renal 95.4% | UO-31 renal 77.1% | TK-10 renal 111% | ACHN renal 99.2% | CAKI-1 renal 93% | A498 renal 107% | CCRF-CEM leukemia 70% | MOLT-4 leukemia 99.7% | RPMI-8226 leukemia 46.8% | OVCAR-8 ovarian 75.8% | OVCAR-5 ovarian 96.5% | OVCAR-4 ovarian 96.1% | SK-OV-3 ovarian 111% | IGROV1 ovarian 48.3% | OVCAR-3 ovarian 80.6% | HS 578T breast 103% | NCI/ADR-RES ovarian 84.5%

N=c1c2ccccc2nc2n1CCCCC2
inactive: SK-MEL-2 melanoma 114% | EKVX NSCLC 103% | SN12C renal 104% | UO-31 renal 89.7% | TK-10 renal 123% | ACHN renal 105% | CAKI-1 renal 95.1% | A498 renal 121% | CCRF-CEM leukemia 92.9% | MOLT-4 leukemia 117% | RPMI-8226 leukemia 105% | OVCAR-8 ovarian 114% | OVCAR-5 ovarian 96.1% | OVCAR-4 ovarian 107% | SK-OV-3 ovarian 112% | IGROV1 ovarian 106% | OVCAR-3 ovarian 116% | HS 578T breast 95.4% | NCI/ADR-RES ovarian 105%

C[C@H](CCC(=O)O)[C@H]1CC[C@H]2[C@@H]3CC[C@@H]4/C(=C\c5ccco5)C(=O)/C(=C\c5ccco5)C[C@]4(C)[C@H]3CC[C@]12C
active: CCRF-CEM leukemia 0.613% | MOLT-4 leukemia 0.809% | RPMI-8226 leukemia 3.68%
inactive: SK-MEL-2 melanoma 73.2% | EKVX NSCLC 79.1% | SN12C renal 56.3% | UO-31 renal 49.6% | TK-10 renal 109% | ACHN renal 46.6% | CAKI-1 renal 55.6% | A498 renal 115% | OVCAR-8 ovarian 70.6% | OVCAR-5 ovarian 113% | OVCAR-4 ovarian 80% | SK-OV-3 ovarian 121% | IGROV1 ovarian 93% | OVCAR-3 ovarian 24.6% | HS 578T breast 69.3% | NCI/ADR-RES ovarian 80%

O=C(O)c1ccc(=O)[nH]n1
inactive: SK-MEL-2 melanoma 116% | EKVX NSCLC 116% | SN12C renal 94.3% | UO-31 renal 88.3% | TK-10 renal 117% | ACHN renal 98.8% | CAKI-1 renal 109% | A498 renal 105% | CCRF-CEM leukemia 112% | MOLT-4 leukemia 89% | RPMI-8226 leukemia 107% | OVCAR-8 ovarian 103% | OVCAR-5 ovarian 104% | OVCAR-4 ovarian 113% | SK-OV-3 ovarian 106% | IGROV1 ovarian 137% | OVCAR-3 ovarian 115% | HS 578T breast 111% | NCI/ADR-RES ovarian 109%
